# Assay results published in the supplement of paper PMC9262897, “Low-cost anti-mycobacterial drug discovery using engineered E. coli” (Nature Communications, 2022).
# Counter-ions that a name gives are not always drawn. ± gives the standard deviation of the averaged measurements.
# Test system: E. coli TESEC Mtb Alr
# Assay: growth (OD600 after 10 h); higher = more growth (less inhibition)
# Conditions: arabinose 10000 nM; compound 0.1 mM; raw OD600 reference: median of DMSO wells 0.264, cell-free background 0.041
# Description: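 TESEC Mtb Alr E. coli, or the Alr+ wild-type control, in 384-well plates with Prestwick library compounds at 0.1 mM and 1% DMSO, across arabinose induction levels of 1E3 to 1E7 nM. Growth is read as OD600 after 10 h at 37 °C in triplicate biological replicates.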
row,Compound,growth
1,CC(=O)N(O)CCCCCNC(=O)CCC(=O)N(O)CCCCCNC(=O)CCC(=O)N(O)CCCCCN [Deferoxamine mesylate],0.0561 ± 0.0031
2,O=c1cc(-c2ccc(O)c(O)c2)oc2cc(O)cc(O)c12 [Luteolin],0.05 ± 0.0007
3,Nc1nc(=O)c2nc(CNc3ccc(C(=O)N[C@@H](CCC(=O)O)C(=O)O)cc3)cnc2[nH]1 [Folic acid],0.239 ± 0.0047
4,O=C(O)CNC(=O)C(CS)Cc1ccccc1 (stereo unspecified) [Thiorphan],0.2568 ± 0.0017
5,CC1(C)S[C@@H]2[C@H](NC(=O)[C@H](NC(=O)N3CCNC3=O)c3ccccc3)C(=O)N2[C@H]1C(=O)O [Azlocillin sodium salt],0.276 ± 0.0051
6,Clc1cnccn1 [2-Chloropyrazine],0.0408 ± 0.0011
7,O=C(C1CCCCC1)N1CC(=O)N2CCc3ccccc3C2C1 (stereo unspecified) [Praziquantel],0.237 ± 0.015
8,C#C[C@]1(O)CC[C@H]2[C@@H]3CCC4=CC(=O)CC[C@@H]4[C@H]3CC[C@@]21CC [Norgestrel-(-)-D],0.2581 ± 0.0012
9,CCCCOc1ccc(C(=O)CCN2CCCCC2)cc1 [Dyclonine hydrochloride],0.252 ± 0.0069
10,CC1CCc2c(N3CCC(O)CC3)c(F)cc3c(=O)c(C(=O)O)cn1c23 (stereo unspecified) [Nadifloxacin],0.0418 ± 0.0029
11,OC(c1cc(C(F)(F)F)nc2c(C(F)(F)F)cccc12)C1CCCCN1 (stereo unspecified) [Mefloquine hydrochloride],0.0392 ± 0.0005

# Same assay, conditions: arabinose 100000 nM; compound 0.1 mM; raw OD600 reference: median of DMSO wells 0.201, cell-free background 0.041
row,Compound,growth
1,COc1ncnc(NS(=O)(=O)c2ccc(N)cc2)c1OC [Sulfadoxine],0.192 ± 0.021
2,c1ccc(C2CN3CCSC3=N2)cc1 (stereo unspecified) [Tetramisole hydrochloride],0.242 ± 0.045
3,CCCC1O[C@@H]2C[C@H]3[C@@H]4CCC5=CC(=O)C=C[C@]5(C)[C@H]4[C@@H](O)C[C@]3(C)[C@]2(C(=O)CO)O1 (stereo partly specified) [Budesonide],0.166 ± 0.015
4,COc1cc2ncnc(Nc3ccc(F)c(Cl)c3)c2cc1OCCCN1CCOCC1 [Gefitinib],0.198 ± 0.017
5,"C[C@H]1C[C@@H]2[C@H]([C@@H](O)C[C@@]3(C)[C@H]2CC[C@]3(O)C(=O)CO)[C@@]2(C)C=CC(=O)C=C12 [Methylprednisolone, 6-alpha]",0.1512 ± 0.0011
6,C[C@@H](O)[C@H]1C(=O)N2C(C(=O)O)=C(SCCNC=N)C[C@H]12 [Imipenem],0.202 ± 0.035
7,CC(=O)Oc1ccccc1C(=O)Nc1ncc([N+](=O)[O-])s1 [Nitazoxanide],0.0425 ± 0.0013
8,CC[C@H](C)[C@H](N)C1=N[C@H](C(=O)N[C@@H](CC(C)C)C(=O)N[C@H](CCC(=O)O)C(=O)N[C@H](C(=O)N[C@H]2CCCCNC(=O)[C@H](CC(N)=O)NC(=O)[C@@H](CC(=O)O)NC(=O)[C@H](Cc3cnc[nH]3)NC(=O)[C@@H](Cc3ccccc3)NC(=O)[C@H]([C@@H](C)CC)NC(=O)[C@@H](CCCN)NC2=O)[C@@H](C)CC)CS1 [Bacitracin],0.387 ± 0.0099
9,c1ccc([C@H]2CN3CCSC3=N2)cc1 [Levamisole hydrochloride],0.209 ± 0.017
10,"CN(Cc1cnc2nc(N)nc(N)c2n1)c1ccc(C(=O)N[C@@H](CCC(=O)O)C(=O)O)cc1 (racemic) [Amethopterin (R,S)]",0.206 ± 0.049
11,CCOC(=O)C1=C[C@]2(CC)CCCN3CCc4c(n1c1ccccc41)[C@@H]32 [Vinpocetine],0.184 ± 0.015
12,COc1ccccc1O [Guaiacol],0.192 ± 0.012
13,CC(=O)Oc1ccccc1C(=O)O [Acetylsalicylic acid],0.202 ± 0.019
14,C[C@]12CC[C@@H]3c4ccc(O)cc4C[C@@H](CCCCCCCCC[S+]([O-])CCCC(F)(F)C(F)(F)F)[C@H]3[C@@H]1CC[C@@H]2O (stereo partly specified) [Fulvestrant],0.195 ± 0.017
15,CC(=O)O[C@H]1C[C@@H]2CC[C@@H]3[C@H](CC[C@@]4(C)[C@H]3C[C@H]([N+]3(C)CCCCC3)[C@@H]4OC(C)=O)[C@@]2(C)C[C@@H]1N1CCCCC1 [Vecuronium bromide],0.07643 ± 0.00021
16,NS(=O)(=O)c1cc(C2(O)NC(=O)c3ccccc32)ccc1Cl (stereo unspecified) [Chlorthalidone],0.193 ± 0.0099
17,CC[C@H]1OC(=O)[C@H](C)[C@@H](O[C@H]2C[C@@](C)(OC)[C@@H](O)[C@H](C)O2)[C@H](C)[C@@H](O[C@@H]2O[C@H](C)C[C@H](N(C)C)[C@H]2O)[C@](C)(O)C[C@@H](C)CN(C)[C@H](C)[C@@H](O)[C@]1(C)O [Azithromycin],0.0416 ± 0.00058
18,CC(=O)N(CC(O)CN(C(C)=O)c1c(I)c(C(=O)NCC(O)CO)c(I)c(C(=O)NCC(O)CO)c1I)c1c(I)c(C(=O)NCC(O)CO)c(I)c(C(=O)NCC(O)CO)c1I (stereo unspecified) [Iodixanol],0.182 ± 0.022
19,CN1CCN2c3ccccc3Cc3ccccc3C2C1 (stereo unspecified) [Mianserine hydrochloride],0.211 ± 0.014
20,Clc1ccc2nsnc2c1NC1=NCCN1 [Tizanidine HCl],0.193 ± 0.028

row,Compound,growth
1,CC(=O)[C@H]1CC[C@H]2[C@@H]3CCC4=CC(=O)CC[C@]4(C)[C@H]3CC[C@]12C [Progesterone],0.145 ± 0.015
2,C#Cc1cccc(Nc2ncnc3cc(OCCOC)c(OCCOC)cc23)c1 [Erlotinib],0.202 ± 0.0068
3,Nc1cc(-c2ccncc2)c[nH]c1=O [Amrinone],0.193 ± 0.012
4,COc1cc2nc(N3CCN(C(=O)C4COc5ccccc5O4)CC3)nc(N)c2cc1OC (stereo unspecified) [Doxazosin mesylate],0.0463 ± 0.0012
5,CN1CCN(CCCN2c3ccccc3Sc3ccc(S(=O)(=O)N(C)C)cc32)CC1 [Thioproperazine dimesylate],0.195 ± 0.0039
6,O=c1[nH]c(=O)n([C@H]2C[C@H](O)[C@@H](CO)O2)cc1C(F)(F)F [Trifluridine],0.121 ± 0.0045
7,COc1ccc2cc(CCC(C)=O)ccc2c1 [Nabumetone],0.152 ± 0.012
8,CCN(CC)CCNC(=O)c1cc(Br)c(N)cc1OC [Bromopride],0.196 ± 0.0058
9,"O=C1C(O)=C(O)C(=O)C(O)=C1O [Tetrahydroxy-1,4-quinone hydrate]",0.19 ± 0.018
10,CC(=O)N(O)CCCCCNC(=O)CCC(=O)N(O)CCCCCNC(=O)CCC(=O)N(O)CCCCCN [Deferoxamine mesylate],0.0487 ± 0.0017
11,O=c1cc(-c2ccc(O)c(O)c2)oc2cc(O)cc(O)c12 [Luteolin],0.05233 ± 0.00025
12,Nc1nc(=O)c2nc(CNc3ccc(C(=O)N[C@@H](CCC(=O)O)C(=O)O)cc3)cnc2[nH]1 [Folic acid],0.244 ± 0.028
13,O=C(O)CNC(=O)C(CS)Cc1ccccc1 (stereo unspecified) [Thiorphan],0.252 ± 0.037
14,CC1(C)S[C@@H]2[C@H](NC(=O)[C@H](NC(=O)N3CCNC3=O)c3ccccc3)C(=O)N2[C@H]1C(=O)O [Azlocillin sodium salt],0.177 ± 0.0081
15,Clc1cnccn1 [2-Chloropyrazine],0.11 ± 0.0059
16,O=C(C1CCCCC1)N1CC(=O)N2CCc3ccccc3C2C1 (stereo unspecified) [Praziquantel],0.214 ± 0.021
17,C#C[C@]1(O)CC[C@H]2[C@@H]3CCC4=CC(=O)CC[C@@H]4[C@H]3CC[C@@]21CC [Norgestrel-(-)-D],0.193 ± 0.014
18,CCCCOc1ccc(C(=O)CCN2CCCCC2)cc1 [Dyclonine hydrochloride],0.183 ± 0.0081
19,CC1CCc2c(N3CCC(O)CC3)c(F)cc3c(=O)c(C(=O)O)cn1c23 (stereo unspecified) [Nadifloxacin],0.0437 ± 0.005
20,OC(c1cc(C(F)(F)F)nc2c(C(F)(F)F)cccc12)C1CCCCN1 (stereo unspecified) [Mefloquine hydrochloride],0.0403 ± 0.00056
